Only a selection was taken, and hits are over-represented in it overall.
Cruzain noTriton: inhibitors of Trypanosoma cruzi cruzain without detergent. purified cruzain, Z-FR-AMC fluorescence, no detergent. Potency, µM, for the others: max response, negative = inhibition, hits mostly inhibitors. 200,000 tested, 2.3% active. AID 1476; active = well fitted curve in the direction sought with a large enough effect; inconclusive = small, poorly fitted or top-dose-only effect, or another doubt; inactive = no such curve, though single readings can be large; an effect the other way counts as inactive or inconclusive;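 note: potency is the fitted concentration of half-maximal effect; plate controls were enzyme without inhibitor for no effect and buffer without enzyme for full effect; nearly all actives have a fitted effect of over 40% in size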
Target sequence (P25779 123-467 limits assumed): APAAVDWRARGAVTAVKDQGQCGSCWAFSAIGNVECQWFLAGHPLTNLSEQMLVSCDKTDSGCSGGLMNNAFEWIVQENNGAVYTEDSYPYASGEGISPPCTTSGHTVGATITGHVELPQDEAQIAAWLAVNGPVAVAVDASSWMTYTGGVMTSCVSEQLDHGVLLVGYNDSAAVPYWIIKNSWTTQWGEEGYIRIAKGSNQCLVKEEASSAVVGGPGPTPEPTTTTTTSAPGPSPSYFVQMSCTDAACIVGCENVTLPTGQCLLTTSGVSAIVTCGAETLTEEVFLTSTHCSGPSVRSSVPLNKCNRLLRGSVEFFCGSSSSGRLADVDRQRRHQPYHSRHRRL
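Purified cruzain at 1.5 nM, pre-incubated 15 min with compound at room temperature in 100 mM sodium acetate pH 5.5, 5 mM DTT, 0.00005% Triton X-100. Reaction started with 2 uM Z-FR-AMC; AMC fluorescence increase over 60 s gives rate.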
NS1 function inh: influenza NS1 inhibition | Potency, µM (doses to about 46.1 µM), for inactives: top-dose activity, positive = more growth | 270,000 tested, 0.4% active | AID 2326; note: potency is the fitted concentration of half-maximal effect; actives are rising curves; nearly all actives have a fitted effect of over 50% in size
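In this qHTS, NS1 from influenza A is expressed in budding yeast, where it slows growth. Cells are switched from glucose to 2% galactose medium (pH 6.0, -URA), treated with compound, and growth recovery is read at OD600.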
Cruzain Triton: cruzain (T. cruzi) inhibition with detergent. 200,000 tested, 0.43% active. Potency, µM, for the others: max response, negative = inhibition, most hits filed as inhibitors. purified cruzain, Z-FR-AMC fluorescence, 0.01% Triton. AID 1478; active = well fitted curve in the direction sought with a large enough effect; inconclusive = small, poorly fitted or top-dose-only effect, or another doubt; inactive = no such curve, though single readings can be large; an effect the other way counts as inactive or inconclusive;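 note: potency is the fitted concentration of half-maximal effect; plate controls were neutral wells for no effect and buffer without enzyme for full effect; nearly all actives have a fitted effect of over 40% in size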
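Enzyme 1.5 nM, Z-FR-AMC 2 uM, NaOAc 100 mM pH 5.5, DTT 5 mM, Triton X-100 0.01%; 15 min RT compound preincubation; kinetic ex360/em450, 60 s delta.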
NS1 inh valid: influenza NS1 function inhibition validation; AID 492980; influenza NS1 function cell assay, 15-point titration; activity change, negative = inhibition, % at 32.9 µM; 1,400 tested, under 10 active; shares compounds with NS1 function inh; note: 0% is about no effect
Flu PR8 replic: influenza virus titer reduction, NS1 project; shares compounds with NS1 function inh; MDCK infected influenza A/PR/8/34, virus titer TCID50; stronger effect = lower value; virus titer (log TCID50), log10 TCID50 at 5 µM; 95 tested, 30% active; AID 504647; call rule not given here
An asterisk follows results filed as active; u = inconclusive; x = not tested or not shown. Unless noted, calls come from the whole dose curve.

SMILES	Cruzain noTriton	NS1 function inh	Cruzain Triton	NS1 inh valid	others
CCN1CCN(C(=S)Nc2ccc(Cl)cc2Cl)CC1	-1%	3%	0%	x
COc1ccc(CN(Cc2ccco2)c2cnc(S(C)(=O)=O)nc2C(=O)Nc2ccc(C)cc2C)cc1	u	x	-4%	x
COc1ccc(C(=O)NCC(=O)NCC(=O)OCC(=O)c2ccc(Br)cc2)cc1	x	17%	x	x
CC(C)CC(=O)Nc1nnn(C)n1	-1%	10µM*	1%	15
CCCCn1c(=N)c(S(=O)(=O)c2ccc(C)cc2)cc2c(=O)n3cc(C)ccc3nc21	9%	x	1%	x
C=CCN1CC[C@]23c4c5ccc(O)c4OC2C(=O)CC[C@@]3(O)C1C5 (stereo not given in full)	x	13µM*	x	-17
Cn1cccc1Cc1nnc(SCC(=O)N2CCc3ccccc32)n1-c1ccc(F)cc1	u	-10%	-4%	x
Cc1sc2ccccc2[n+]1CCC(=O)O	-2%	-1%	5%	x
Cc1ccc([N+](=O)[O-])cc1NC(=S)NC(=O)C(C)(C)C	6%	-3%	-1%	x
COc1cc(/C=N/NC(=S)Nc2cccc(C(=O)O)c2)cc(OC)c1OC	-5%	3%	-12%	x
Cc1ccc(S(=O)(=O)N2CCCCC2)cc1C(=O)N(C)CC(=O)Nc1ccc(Cl)c(C(F)(F)F)c1	x	10µM*	x	-14
O=[N+]([O-])c1ccccc1S(=O)(=O)Oc1ccccc1/C=N/n1cnnc1	3%	20µM*	1%	-30
COC(=O)C(NC(C)=O)(Nc1nc2ccc(C)cc2s1)C(F)(F)F (stereo not given)	0%	8.9µM*	1%	-5
Cc1cc(C(=O)NCc2ccc3c(c2)OCO3)ccc1[N+](=O)[O-]	x	10%	x	x
COc1ccc(N2CC3=C(C2=O)C(c2ccc(Br)cc2)NC(=O)N3C)cc1 (stereo not given)	-6%	x	-1%	x
CCN(CC)S(=O)(=O)c1ccc(Cl)c(NC(=O)COC(=O)c2ccc([N+](=O)[O-])o2)c1	x	-70%	x	x
COc1ccc(Nc2cc(C(=O)NCCCN(C)Cc3ccccc3)c3ccccc3n2)cc1OC	-12%	x	-8%	x
Cc1cc2cc(CNC(=O)c3ccc(Br)o3)ccc2n1C	x	-1%	x	x
COC(=O)C/C=C1\c2ccc3c(c2[C@@H](OC)[C@@H]1C)OCO3	-4%	x	2%	x
CCCc1ccc2oc(C(=O)N(Cc3nccn3C)C(C)C)c(C)c2c1	x	u	x	u
CCCCNC(=O)CSc1nc2nc(C)c(Cc3ccccc3C)c(C)n2n1	6%	x	-3%	x
CCC(CC)c1nnc(NC(=O)c2ccc(N3CCCCC3)c([N+](=O)[O-])c2)s1	0%	17%	-5%	x
COC(=O)Cc1c(C)c2ccc(O)c(CNCc3ccc(OC)c(OC)c3)c2oc1=O	x	7%	x	x
COc1cccc(C2C3=C(N=c4s/c(=C\c5ccc(O)cc5)c(=O)n42)c2ccccc2CC3)c1OC (stereo not given)	u	15%	-2%	x
NC(=O)[C@H]1CC2(CC(c3cccc(NC(=O)CC(c4ccccc4)c4ccccc4)c3)=NO2)CN1C(=O)CC(c1ccccc1)c1ccccc1 (stereo not given in full)	x	7.1µM*	x	12	Flu PR8 replic=8
SMILES	Cruzain noTriton	NS1 function inh	Cruzain Triton	NS1 inh valid	others
O=C(N/N=C/c1cccc(O)c1)c1ccc(COc2ccccc2Br)cc1	18%	u	2%	u
Cc1ccc(S(=O)(=O)CCC(=O)OCC(=O)N2CC(=O)Nc3ccccc32)cc1	3%	u	-4%	-5
O=S(=O)(c1ccccc1)c1nc(-c2cccc(Cl)c2)oc1NCc1ccccc1	9%	x	0%	x
Cc1ccc(C(=O)OC/C(O)=C(\C#N)c2nc3ccccc3[nH]2)cc1S(=O)(=O)N1CCOCC1	13%	10µM*	0%	18
NC(=O)c1c(NC(=O)CSc2nc3c(c(C(F)(F)F)n2)CCc2ccccc2-3)sc2c1CCCC2	u	9%	0%	x
N/C(=N\N=C\c1cccs1)SC1CC(=O)N(c2ccc(Br)cc2)C1=O (stereo not given)	x	6%	x	x
CCc1nc2ccccc2c(=O)n1NC(=O)c1c(O)c2ccccc2[nH]c1=O	u	1.6µM*	2%	-20
CCCOc1ccc(CNC(=O)c2ccc(C)c(-n3c(C)nc4cccnc43)c2)cc1	26%	x	-12%	x
CC(C)Sc1nnc([C@@H](N)Cc2c[nH]c3ccccc23)o1	7%	-8%	-2%	x
C[C@H](NC(=O)c1nc[nH]c1C(=O)N[C@@H](Cc1ccccc1)C(=O)OCc1ccccc1)C(=O)OCc1ccccc1	x	7.9µM*	x	17
COC1=CC(=O)OC(CCc2ccccc2)C1 (stereo not given)	2%	x	-1%	x
O=C(CSc1nc(-c2ccccc2)nc2c1Cc1ccccc1O2)N1CCCCC1	-1%	x	-2%	x
O=[N+]([O-])c1ccc(N/N=C/c2cccc(O)c2O)cc1	x	-55%	x	x
CN(C)S(=O)(=O)c1cc(NC(=O)CSc2ncc(C(F)(F)F)cc2Cl)ccc1Cl	0%	13µM*	-10%	-11
Cc1ccc(NC(=O)C2CCCN(S(=O)(=O)c3cnc[nH]3)C2)c(Br)c1 (stereo not given)	-1%	2µM*	-2%	1
CCc1ccccc1NC(=O)C(=O)NCCCN1CCOCC1	-4%	x	-2%	x
COC(=O)Cn1ccc(-c2ccc(Cl)cc2)c(C#N)c1=O	x	0%	x	x
S=c1[nH]c2cc(Cl)c3cccnc3c2o1	x	4µM*	x	18
CCC1CN(C(=O)N2CCC(C(=O)NCCCc3ccccc3)CC2)c2ccccc2O1 (stereo not given)	10%	x	-14%	x
Cc1ccc(-c2cc(N)n(Cc3ccc(Cl)cc3)n2)cc1	3%	5µM*	-6%	1
COc1cc(/C=C\C(=O)NCc2ccc3[nH]c(C)cc3c2)cc(OC)c1OC	22%	1.3µM*	-3%	21
CCOc1ccc(CN2CCN(S(=O)(=O)c3ccc(Cl)cc3)CC2)cc1	-1%	x	-4%	x
COc1ccc(NC2=CC(=O)CC(c3ccccc3)C2)cc1 (stereo not given)	x	5%	x	x
CCCC(=O)OCC(=O)Nc1ccc2[nH]c(=O)[nH]c2c1	x	4%	x	x
COc1cccc(CN(C(=O)Cc2c[nH]c3ccccc23)C(C(=O)NC2CCCCC2)c2cccs2)c1 (stereo not given)	-26%	7.1µM*	2%	-8
SMILES	Cruzain noTriton	NS1 function inh	Cruzain Triton	NS1 inh valid	others
NC(=O)c1ccsc1NC(=O)C1CCCN1S(=O)(=O)c1ccc(Cl)cc1 (stereo not given)	-1%	8.9µM*	-3%	-24
O=C(CNC(=O)c1sc2ccccc2c1Cl)NCc1ccccc1	x	3%	x	x
Nc1ccc2ncccc2c1	-7%	-4%	2%	x
CC1=C(C(=O)OCc2ccc(C)cc2)C(c2ccccc2F)CC(=O)N1 (stereo not given)	-3%	x	-5%	x
Cc1ccc(NC(=O)c2c(NC(=O)c3ccco3)sc3c2CCC(C(C)(C)C)C3)c(C)c1 (stereo not given)	-10%	x	-1%	x
CCc1nn(CC(=O)Nc2c(C)cc(C)cc2C)c(=O)c2cc3sccc3n12	-6%	x	-3%	x
c1ccc2c3c([nH]c2c1)[C@@H]1[C@H]2CC[C@H]([C@H]4CCCN[C@H]42)N1CC3	-2%	x	-6%	x
CNC(=S)N1N=C(c2ccc(C)cc2)CC1c1ccc(OC)cc1 (stereo not given)	-1%	-12%	-3%	x
